Assay results taken from PubChem BioAssay AID1159580 (chemical genetic matrix, 2015).
In all, about 5,500 compounds went through this assay and about 2,000 (36%) were called active. Inconclusive results (about 18%) are left out. No stated cut-off is given here; in the data, active means normalized growth mostly below about 0.91 (no sharp cut-off); inconclusive means no clear call, values can overlap the other calls; inactive means mostly above about 0.92. This is one part of the list.

Assay: chemical genetic growth profiling, strain panel (AID 1159580);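 further: tested at 20 µM; growth read once vehicle control cultures reached saturation at 30 °C; 1 = growth at the plate median or of vehicle wells; lower values mean less growth of the strain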
Settings: growth OD

Measured: normalized growth

O=C(O)c1ccccc1C(=O)Nc1ccc(S(=O)(=O)Nc2nccs2)cc1
inactive: S. cerevisiae deletion strains, locus YJR066W, strain TOR1, hits give low values 0.983 | S. cerevisiae deletion strains, locus YJR075W, strain HOC1, hits give low values 1.02 | S. cerevisiae deletion strains, locus YKL009W, strain mrt4, hits give low values 1.03 | S. cerevisiae deletion strains, locus YKL068W, hits give low values 0.987 | S. cerevisiae deletion strains, locus YKL085W, strain MDH1 (second series), hits give low values 0.984 | S. cerevisiae deletion strains, locus YKL085W, strain MDH1, hits give low values 0.984 | S. cerevisiae deletion strains, locus YKL160W, strain elf1, hits give low values 0.972 | S. cerevisiae deletion strains, locus YKL190W, strain CNB1, hits give low values 1 | S. cerevisiae deletion strains, locus YKR001C, strain vps1, hits give low values 1 | S. cerevisiae deletion strains, locus YKR026C, strain gcn3, hits give low values 0.981 | S. cerevisiae deletion strains, locus YKR091W, strain srl3, hits give low values 0.984 | S. cerevisiae deletion strains, locus YLL001W, strain dnm1, hits give low values 0.966 | S. cerevisiae deletion strains, locus YLL026W, hits give low values 0.988 | S. cerevisiae deletion strains, locus YLL041C, strain sdh2, hits give low values 0.969 | S. cerevisiae deletion strains, locus YLR027C, strain aat2, hits give low values 0.982 | S. cerevisiae deletion strains, locus YLR039C, strain RIC1, hits give low values 1 | S. cerevisiae deletion strains, locus YLR058C, strain SHM2, hits give low values 1.01 | S. cerevisiae deletion strains, locus YLR102C, strain apc9, hits give low values 0.99 | S. cerevisiae deletion strains, locus YLR113W, strain HOG1, hits give low values 1 | S. cerevisiae deletion strains, locus YLR221C, strain rsa3, hits give low values 0.95 | S. cerevisiae deletion strains, locus YLR258W, strain gsy2, hits give low values 0.986 | S. cerevisiae deletion strains, locus YLR262C, strain YPT6 (second series), hits give low values 1 | S. cerevisiae deletion strains, locus YLR262C, strain YPT6, hits give low values 1.03 | S. cerevisiae deletion strains, locus YLR268W, strain sec22, hits give low values 0.998 | S. cerevisiae deletion strains, locus YLR320W, strain mms22, hits give low values 0.976 | S. cerevisiae deletion strains, locus YLR330W, strain CHS5, hits give low values 1 | S. cerevisiae deletion strains, locus YLR342W, strain FKS1 (second series), hits give low values 0.994 | S. cerevisiae deletion strains, locus YLR342W, strain FKS1, hits give low values 0.99 | S. cerevisiae deletion strains, locus YLR357W, strain rsc2, hits give low values 0.975 | S. cerevisiae deletion strains, locus YLR370C, strain arc18, hits give low values 0.959 | S. cerevisiae deletion strains, locus YLR371W, strain rom2, hits give low values 0.998 | S. cerevisiae deletion strains, locus YLR384C, strain iki3, hits give low values 0.976 | S. cerevisiae deletion strains, locus YLR418C, strain cdc73, hits give low values 0.992 | S. cerevisiae deletion strains, locus YML016C, strain PPZ1, hits give low values 0.995 | S. cerevisiae deletion strains, locus YML032C, strain rad52, hits give low values 0.994 | S. cerevisiae deletion strains, locus YML120C, strain ndi1, hits give low values 0.969 | S. cerevisiae deletion strains, locus YML124C, strain tub3, hits give low values 0.992 | S. cerevisiae deletion strains, locus YMR058W, strain fet3, hits give low values 0.98 | S. cerevisiae deletion strains, locus YMR078C, strain ctf18, hits give low values 0.99 | S. cerevisiae deletion strains, locus YMR125W, strain sto1, hits give low values 0.96 | S. cerevisiae deletion strains, locus YMR129W, hits give low values 0.989 | S. cerevisiae deletion strains, locus YMR205C, strain PFK2, hits give low values 0.965 | S. cerevisiae deletion strains, locus YMR223W, strain ubp8, hits give low values 0.998 | S. cerevisiae deletion strains, locus YMR231W, strain pep5, hits give low values 0.974 | S. cerevisiae deletion strains, locus YMR307W, strain GAS1, hits give low values 0.973 | S. cerevisiae deletion strains, locus YNL067W, strain RPL9B, hits give low values 1.01 | S. cerevisiae deletion strains, locus YNL071W, strain lat1, hits give low values 0.987 | S. cerevisiae deletion strains, locus YNL128W, strain TEP1, hits give low values 1.02 | S. cerevisiae deletion strains, locus YNL183C, strain NPR1, hits give low values 0.975 | S. cerevisiae deletion strains, locus YNL209W, strain ssb2, hits give low values 0.989 | S. cerevisiae deletion strains, locus YNL233W, strain BNI4, hits give low values 1.01 | S. cerevisiae deletion strains, locus YNL248C, strain rpa49, hits give low values 0.97 | S. cerevisiae deletion strains, locus YNL250W, strain rad50, hits give low values 1 | S. cerevisiae deletion strains, locus YNL271C, strain bni1, hits give low values 0.982 | S. cerevisiae deletion strains, locus YNL298W, strain CLA4, hits give low values 0.995 | S. cerevisiae deletion strains, locus YNL307C, strain MCK1, hits give low values 1 | S. cerevisiae deletion strains, locus YNL322C, strain KRE1 (second series), hits give low values 0.945 | S. cerevisiae deletion strains, locus YNL322C, strain KRE1, hits give low values 1.01 | S. cerevisiae deletion strains, locus YNR049C, strain mso1, hits give low values 0.976 | S. cerevisiae deletion strains, locus YNR052C, strain pop2, hits give low values 0.994 | S. cerevisiae deletion strains, locus YOL006C, strain TOP1, hits give low values 1.02 | S. cerevisiae deletion strains, locus YOL012C, strain htz1 0.647 | S. cerevisiae deletion strains, locus YOL147C, strain pex11, hits give low values 0.987 | S. cerevisiae deletion strains, locus YOR001W, strain rrp6, hits give low values 0.999 | S. cerevisiae deletion strains, locus YOR061W, strain CKA2, hits give low values 1 | S. cerevisiae deletion strains, locus YOR069W, strain VPS5, hits give low values 1 | S. cerevisiae deletion strains, locus YOR070C, strain gyp1, hits give low values 0.976 | S. cerevisiae deletion strains, locus YOR080W, strain dia2, hits give low values 0.973 | S. cerevisiae deletion strains, locus YOR083W, strain WHI5, hits give low values 0.983 | S. cerevisiae deletion strains, locus YOR106W, strain vam3, hits give low values 0.972 | S. cerevisiae deletion strains, locus YOR136W, strain idh2, hits give low values 1 | S. cerevisiae deletion strains, locus YOR144C, strain elg1, hits give low values 0.993 | S. cerevisiae deletion strains, locus YOR184W, strain ser1, hits give low values 1 | S. cerevisiae deletion strains, locus YOR231W, strain MKK1, hits give low values 1.04 | S. cerevisiae deletion strains, locus YOR265W, strain rbl2, hits give low values 0.99 | S. cerevisiae deletion strains, locus YOR270C, strain vph1, hits give low values 0.983 | S. cerevisiae deletion strains, locus YOR290C, strain snf2, hits give low values 0.959 | S. cerevisiae deletion strains, locus YOR316C, strain cot1, hits give low values 1.01 | S. cerevisiae deletion strains, locus YPL051W, strain arl3, hits give low values 1 | S. cerevisiae deletion strains, locus YPL078C, strain atp4, hits give low values 0.983 | S. cerevisiae deletion strains, locus YPL106C, strain sse1, hits give low values 0.936 | S. cerevisiae deletion strains, locus YPL240C, strain hsp82, hits give low values 0.979 | S. cerevisiae deletion strains, locus YPL241C, strain CIN2, hits give low values 0.999 | S. cerevisiae deletion strains, locus YPL256C, strain CLN2, hits give low values 1.02 | S. cerevisiae deletion strains, locus YPR119W, strain clb2, hits give low values 0.99 | S. cerevisiae deletion strains, locus YPR141C, strain kar3, hits give low values 0.984 | S. cerevisiae deletion strains, locus YPR163C, strain tif3, hits give low values 0.993 | S. cerevisiae deletion strains, locus YPR167C, strain met16, hits give low values 0.997 | S. cerevisiae deletion strains, strain wtn01, hits give low values 0.995 | S. cerevisiae strains, strain wild type, hits give low values 1
